Assay outcomes: PubChem, National Center for Advancing Translational Sciences (NCATS)
Shown are actives, neighbours in structure and some others; about 19% of the full set was active somewhere.
VP16 counter = counter-screen for ROR gamma inhibitors: Gal4-VP16 reporter | AID 2546 | actives 3.5% (n = 310,000) | Potency, µM (series often up to 53.6 µM), for the others: at the highest dose activity, negative = inhibition, usual class: inhibitors | Drosophila S2 Gal4-VP16 UAS-luciferase, luminescence, 20 h;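 also: Gal4-VP16 expression switched on by copper sulfate through the metallothionein promoter; nearly all actives have a fitted effect of over 50% in size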
TDP1 cell CPT = DT40-hTDP1 cell growth loss with CPT. chicken DT40 Tdp1-/-;hTDP1 cells + 20 nM CPT, ATP luminescence, 48 h. Potency, µM (doses to about 46.2 µM), inactives show at the top dose activity change, negative = growth inhibition, actives largely listed as inhibitors. actives 12% (n = 420,000); also: nearly all actives have a fitted effect of over 55% in size
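Chicken DT40 Tdp1-/- cells stably complemented with human TDP1 were seeded at 400 cells/well in medium containing 20 nM camptothecin, exposed to pin-transferred compounds, and grown at 37 °C for at least 48 hr. Viability was read as ATP luminescence.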
RORg inh = blocks mouse ROR gamma transcriptional activity; P51450; Drosophila S2 Gal4-RORgamma UAS-luciferase reporter, 20 h; Potency, µM (titrated, usually from 53.6 µM), inactives show at the highest dose activity change, negative = inhibition, actives largely listed as inhibitors; actives 5.4% (n = 310,000); AID 2551; also: nearly all actives have a fitted effect of over 60% in size
Target sequence (P51450 whole entry, looked up, the tested form may be a part): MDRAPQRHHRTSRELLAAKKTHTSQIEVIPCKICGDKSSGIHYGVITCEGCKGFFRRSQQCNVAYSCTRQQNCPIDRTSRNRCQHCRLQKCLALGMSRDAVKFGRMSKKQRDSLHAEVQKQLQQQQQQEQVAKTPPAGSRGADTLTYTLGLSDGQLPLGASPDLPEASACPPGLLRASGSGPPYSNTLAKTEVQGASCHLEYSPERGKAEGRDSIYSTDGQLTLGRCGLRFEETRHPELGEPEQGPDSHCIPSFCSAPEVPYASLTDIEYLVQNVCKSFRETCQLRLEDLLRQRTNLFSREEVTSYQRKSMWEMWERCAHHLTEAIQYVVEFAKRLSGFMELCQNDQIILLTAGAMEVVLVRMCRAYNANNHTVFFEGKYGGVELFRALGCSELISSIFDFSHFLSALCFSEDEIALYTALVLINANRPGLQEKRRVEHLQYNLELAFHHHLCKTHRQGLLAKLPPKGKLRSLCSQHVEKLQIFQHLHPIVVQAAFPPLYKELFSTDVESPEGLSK
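Drosophila Schneider cells stably carrying a metallothionein-driven Gal4 DBD–ROR gamma fusion and a UAS-Photinus luciferase reporter were exposed to compound for 1 hr, then induced with copper sulfate (700 uM final) for 20 hr at ambient temperature before luminescence reading.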
DT40 TDP1 no CPT = qHTS for Inhibitors of human tyrosyl-DNA phosphodiesterase 1 (TDP1): qHTS in cells in absence of CPT; DT40 Tdp1-/- hTDP1 cells, no CPT, ATP luminescence, 48 h; Potency, µM (series often up to 46.2 µM), for inactives: top-dose activity change, negative = growth inhibition, usual class: inhibitors; actives 15% (n = 420,000); AID 686978, 2013; also: nearly all actives have a fitted effect of over 55% in size
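No-CPT arm: Tdp1-/-;hTDP1 DT40 cells (400/well) plus compounds, incubated ≥48 hr at 37 °C. Readout CellTiter-Glo luminescence.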
TDP1 inh = TDP1 (human) enzyme inhibition | Q9NUW8 | recombinant TDP1, AlphaScreen DNA substrate cleavage | Potency, µM (doses to about 130 µM), without a hit: at the highest dose activity change, negative = inhibition, hits mostly inhibitors | actives 0.28% (n = 350,000); also: nearly all actives have a fitted effect of over 40% in size
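Steps: enzyme plus compound, 15 min RT; add biotin/phosphotyrosine-FITC oligonucleotide (15 nM final), react 5 min; add donor/acceptor beads (10 ug/ml final), 10 min; read AlphaScreen. Tdp1 at 1 nM final.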
* hit, by the source's call; ? = inconclusive; . = no result shown; ! = not active in a repeat; [ ] = dose if it differs, or a comment. Calls follow the shape of the dose curve; as a rule, active = well fitted curve in the direction sought with a large enough effect; inconclusive = small, poorly fitted or top-dose-only effect, or another doubt; inactive = no such curve, though single readings can be large; an effect the other way counts as inactive or inconclusive. % is scaled to controls: 0 for no effect and ±100 for the full control effect; potency is read from the fitted curve at half-maximal effect.

SMILES | VP16 counter | TDP1 cell CPT | RORg inh | DT40 TDP1 no CPT | TDP1 inh
C=CCn1cc(C(=O)N2CCN(CC)CC2)c(=O)c2cc(S(=O)(=O)N(CC)CC)ccc21 | -5% | ? | -3% | 12% | .
Cc1cc2nc(-c3ccccc3Br)n(/C=C(\c3ccccc3)n3c(=O)[nH]c4ccccc43)c2cc1C | . | 16µM* | . | 23µM* | .
COc1ccc(NC(=O)c2cc3c(Cl)nc4ccccc4c3s2)c(OC)c1 | 3% | ? | -9% | ? | -5%
COCCNc1nc(Nc2ccccc2Cl)c2sccc2n1 | . | ? | . | 23µM* | .
COc1ccc(OC)c2c1CCC2=O | 11% | 6% | 3% | 1% | 2%
CC1=C/C(=N\OS(=O)(=O)c2ccccc2)C(C)=CC1=O | 2.5µM* | 0.58µM* | 1.1µM* | 0.82µM* | 8%
O=C(C1CCC(CNc2nc(=S)[nH]c3ccccc23)CC1)N1CCN(c2ccc(F)cc2)CC1 (centres undefined) | 1% | 2.6µM* | ? | 4.6µM* | 8%
CN(C(=O)CSc1nc2ccccc2c(=O)n1-c1ccccc1F)C1CCS(=O)(=O)C1 (centres undefined) | . | -17% | . | -18% | 1%
COC(=O)[C@]12CCCCC=C1N(CCC1=CCCCC1)C(=O)[C@H](CC(=O)NCc1cccc(C(F)(F)F)c1)C2 | . | ? | . | 23µM* | .
O=C(NC(=S)Nc1nc(-c2ccccc2)cs1)c1cncc(Br)c1 | ? | -10% | 1.6µM* | -10% | 6%
COc1ccc(Cn2c(C(=O)O)c(CNCc3cccs3)c3ccc(C)cc32)cc1 | . | ? | . | 18µM* | 6%
CCCCCSc1nc2c(c(=O)[nH]c(=O)n2C)n1C | 0% | -1% | -16% | -2% | 2%
Cc1nc(N2CCOCC2)c2oc3ccccc3c2n1 | -3% | ? | -23% | 18µM* | 4%
COc1ccc2nc(NC(=O)C3COc4ccccc4O3)sc2c1 (centres undefined) | -51% | -10% | ? | -16% | 7%
CCCN1C(=O)c2[nH]nc(-c3ccccc3O)c2C1c1ccc(OCc2ccccc2)c(OCC)c1 (centres undefined) | . | 23µM* | . | 16µM* | 12%
CCOC(=O)c1snc(C(=O)NC2CCCCC2)c1N | 1% | -13% | ? | -5% | 10%
Cc1nc2ccccc2n1/C(=N\S(=O)(=O)c1ccccc1)c1ccccc1 | -2% | -13% | -16% | -11% | 5%
Cc1ccc(C(=O)N/C(=C/c2ccc(Cl)cc2)C(=O)NCC2CCCO2)cc1 (centres undefined) | 13% | -14% | 17% | ? | 6%
CC(=O)Nc1c(C)nn(-c2ccc([N+](=O)[O-])cc2)c1C | 4% | -4% | 31% | 15% | 8%
CCCCCNC(=O)c1cn(CC)c2cc(N3CCN(C)CC3)c(F)cc2c1=O | -11% | -2% | 5% | ? | .
NNC(=O)COc1cccc(C(F)(F)F)c1 | -1% | -2% | 8.9µM* | -4% | 5%
Cc1cc(C(=O)CN2C(=O)NC3(CCCc4ccccc43)C2=O)c(C)n1Cc1cccs1 (centres undefined) | 1% | 16µM* | 8% | ? | 4%
CCc1nc(NCCN)c(C#N)c2c1CSC(C)(C)C2 | 1% | ? | -11% | ? | 6%
CCN1CCN(c2ncnc3c2cnn3-c2cccc(C)c2)CC1 | . | 23µM* | . | ? | 0%
COC(=O)c1ccc(Sc2ccc(Cl)cc2)c(N)c1 | -2% | ? | 35% | ? | -5%
CCCOc1ccccc1C1CC(=O)NC2=C1C(=O)CCC2 (centres undefined) | 3% | 4.1µM* | 31% | 4.1µM* | 2%
NS(=O)(=O)c1ccc(CCNC(=O)COc2ccc3c4c(c(=O)oc3c2)CCC4)cc1 | -3% | -8% | 5% | 11% | 3%
CC(=O)N(c1ccccc1)c1ccc([N+](=O)[O-])cc1[N+](=O)[O-] | 27% | -26% | -37% | ? | -2%
N#Cc1cn(-c2ccccc2)nc1C(=O)c1ccccc1 | -4% | ? | -13% | 12µM* | 4%
COc1cccc(-c2cc(C(=O)Nc3ccncc3)c3ccccc3n2)c1 | -8% | ? | 0% | 16µM* | 6%
